# PMC7862700, “An all-to-all approach to the identification of sequence-specific readers for epigenetic DNA modifications on cytosine”
# Assays:
# Assay in all cases: DAPPL (digital affinity profiling via proximity ligation, sequencing); 10 mM Tris-HCl pH 7.5, 50 mM NaCl, 1 mM DTT, 4% glycerol, room temperature, 30 min; GST-TFs on glutathione beads, 16-mer random dsDNA library, 0.1% formaldehyde crosslink after washing; high values mean tight binding
# [1] = target: T1, FLI1 (Homo sapiens, UniProt Q01543 1-452); conditions: protein: recombinant; tags: N-terminal GST; dsDNA, one strand shown
# T1 sequence: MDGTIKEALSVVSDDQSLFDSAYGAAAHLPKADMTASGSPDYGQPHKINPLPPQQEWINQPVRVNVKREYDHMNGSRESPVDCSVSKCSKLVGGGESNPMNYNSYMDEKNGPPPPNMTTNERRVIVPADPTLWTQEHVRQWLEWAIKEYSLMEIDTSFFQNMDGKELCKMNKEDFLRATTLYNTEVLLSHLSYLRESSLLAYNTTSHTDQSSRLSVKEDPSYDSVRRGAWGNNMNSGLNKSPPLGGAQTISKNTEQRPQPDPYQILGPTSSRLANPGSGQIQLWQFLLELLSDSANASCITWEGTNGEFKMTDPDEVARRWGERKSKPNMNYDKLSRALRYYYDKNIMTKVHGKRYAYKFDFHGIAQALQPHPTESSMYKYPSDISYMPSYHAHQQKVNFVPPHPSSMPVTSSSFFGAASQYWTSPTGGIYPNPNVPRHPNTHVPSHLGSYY
# Method in brief: (§1)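 Sequencing on an Illumina NextSeq500 followed washing, crosslinking with 0.1% formaldehyde, proximity ligation (BsaI/T4 ligase, 1 h, 37 °C) and PCR amplification of pools that had been incubated for 30 min at room temperature with 200 nmole of a random double-stranded 16-mer DNA library in Tris/NaCl/DTT/glycerol buffer. Each pool held DNA-barcoded human transcription factors, expressed in yeast as GST fusions and captured on glutathione beads, plus a tag-only sample. Binding signal is a hexamer's read frequency for a factor divided by its frequency in the tag-only sample.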
# [2] = target: T2, ELK1 (Homo sapiens, UniProt P19419 1-428); conditions: protein: recombinant; tags: N-terminal GST; dsDNA, one strand shown
# T2 sequence: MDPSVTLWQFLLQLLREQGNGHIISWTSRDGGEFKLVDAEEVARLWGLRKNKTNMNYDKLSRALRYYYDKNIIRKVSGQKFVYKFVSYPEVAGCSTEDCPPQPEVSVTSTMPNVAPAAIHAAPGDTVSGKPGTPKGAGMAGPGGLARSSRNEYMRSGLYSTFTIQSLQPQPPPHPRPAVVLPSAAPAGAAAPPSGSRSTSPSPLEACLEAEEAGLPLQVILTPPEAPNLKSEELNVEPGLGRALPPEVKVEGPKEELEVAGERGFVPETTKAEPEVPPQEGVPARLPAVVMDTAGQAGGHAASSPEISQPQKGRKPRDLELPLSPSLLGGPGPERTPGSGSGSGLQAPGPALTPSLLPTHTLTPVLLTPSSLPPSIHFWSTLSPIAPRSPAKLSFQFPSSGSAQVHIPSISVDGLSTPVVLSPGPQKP
# Method in brief: as §1
# [3] = target: T3, GABPA (Homo sapiens, UniProt Q06546 1-454); conditions: protein: recombinant; tags: N-terminal GST; dsDNA, one strand shown
# T3 sequence: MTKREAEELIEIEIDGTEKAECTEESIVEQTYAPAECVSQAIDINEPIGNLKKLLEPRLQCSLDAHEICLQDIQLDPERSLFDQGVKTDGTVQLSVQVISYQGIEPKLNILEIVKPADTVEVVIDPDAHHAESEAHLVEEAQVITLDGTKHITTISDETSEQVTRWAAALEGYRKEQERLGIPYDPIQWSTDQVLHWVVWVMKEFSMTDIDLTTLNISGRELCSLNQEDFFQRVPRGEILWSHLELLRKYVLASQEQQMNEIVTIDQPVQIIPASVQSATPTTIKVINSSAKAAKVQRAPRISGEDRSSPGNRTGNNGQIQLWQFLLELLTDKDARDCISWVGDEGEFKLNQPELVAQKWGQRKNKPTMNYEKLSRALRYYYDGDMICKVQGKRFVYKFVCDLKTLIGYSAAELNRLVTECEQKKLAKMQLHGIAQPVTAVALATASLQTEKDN
# Method in brief: as §1
# [4] = target: T4, ERG (Homo sapiens, UniProt P11308 1-479); conditions: protein: recombinant; tags: N-terminal GST; dsDNA, one strand shown
# T4 sequence: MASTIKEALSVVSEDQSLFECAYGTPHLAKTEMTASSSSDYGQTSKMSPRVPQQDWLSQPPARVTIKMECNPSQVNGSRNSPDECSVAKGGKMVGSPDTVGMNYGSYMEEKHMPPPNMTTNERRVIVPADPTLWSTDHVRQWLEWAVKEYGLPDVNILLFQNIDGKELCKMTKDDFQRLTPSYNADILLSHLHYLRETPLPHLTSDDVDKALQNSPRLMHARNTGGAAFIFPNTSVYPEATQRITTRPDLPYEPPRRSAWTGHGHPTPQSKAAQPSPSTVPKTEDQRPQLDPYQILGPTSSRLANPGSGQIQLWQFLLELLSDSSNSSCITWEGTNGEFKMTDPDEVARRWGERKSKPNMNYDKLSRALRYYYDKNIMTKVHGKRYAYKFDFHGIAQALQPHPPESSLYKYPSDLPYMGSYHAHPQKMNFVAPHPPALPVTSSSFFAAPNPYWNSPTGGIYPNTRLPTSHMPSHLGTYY
# Method in brief: as §1
# [5] = target: ELF1 (Homo sapiens, UniProt P32519 1-619); conditions: protein: recombinant; tags: N-terminal GST; dsDNA, one strand shown
# ELF1, sequence (P32519 whole entry): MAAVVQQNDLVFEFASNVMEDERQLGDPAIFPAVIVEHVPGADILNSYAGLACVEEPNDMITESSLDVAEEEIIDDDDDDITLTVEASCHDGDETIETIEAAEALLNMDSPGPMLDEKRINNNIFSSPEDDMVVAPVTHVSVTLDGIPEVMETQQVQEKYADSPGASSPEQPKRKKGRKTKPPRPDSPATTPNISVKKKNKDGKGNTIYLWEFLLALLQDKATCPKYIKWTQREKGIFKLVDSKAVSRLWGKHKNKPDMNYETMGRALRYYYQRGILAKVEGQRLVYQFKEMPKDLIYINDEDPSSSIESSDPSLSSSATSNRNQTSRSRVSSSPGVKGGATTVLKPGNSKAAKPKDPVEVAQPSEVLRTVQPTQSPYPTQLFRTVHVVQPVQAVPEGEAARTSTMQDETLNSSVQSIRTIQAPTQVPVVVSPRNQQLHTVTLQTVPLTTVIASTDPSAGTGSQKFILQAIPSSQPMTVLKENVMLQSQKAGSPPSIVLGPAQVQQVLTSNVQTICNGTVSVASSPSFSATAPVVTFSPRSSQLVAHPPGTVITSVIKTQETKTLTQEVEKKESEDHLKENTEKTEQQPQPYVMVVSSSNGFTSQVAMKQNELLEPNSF
# Method in brief: as §1
# [6] = target: T5, EHF (Homo sapiens, UniProt Q9NZC4 1-300); conditions: protein: recombinant; tags: N-terminal GST; dsDNA, one strand shown
# T5 sequence: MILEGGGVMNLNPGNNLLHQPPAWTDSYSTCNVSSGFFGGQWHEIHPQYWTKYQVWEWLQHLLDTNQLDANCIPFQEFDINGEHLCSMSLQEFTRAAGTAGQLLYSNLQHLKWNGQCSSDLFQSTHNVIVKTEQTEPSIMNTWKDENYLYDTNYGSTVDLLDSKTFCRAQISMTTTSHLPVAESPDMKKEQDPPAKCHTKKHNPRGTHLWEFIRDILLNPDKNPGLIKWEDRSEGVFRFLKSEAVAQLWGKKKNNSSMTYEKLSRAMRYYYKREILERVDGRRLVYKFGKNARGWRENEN
# Method in brief: as §1
# [7] = target: SPI1 (Homo sapiens, UniProt P17947 1-270); conditions: protein: recombinant; tags: N-terminal GST; dsDNA, one strand shown
# Method in brief: as §1
# [8] = target: SPIB (Homo sapiens, UniProt Q01892 1-262); conditions: protein: recombinant; tags: N-terminal GST; dsDNA, one strand shown
# SPIB, sequence (Q01892 whole entry): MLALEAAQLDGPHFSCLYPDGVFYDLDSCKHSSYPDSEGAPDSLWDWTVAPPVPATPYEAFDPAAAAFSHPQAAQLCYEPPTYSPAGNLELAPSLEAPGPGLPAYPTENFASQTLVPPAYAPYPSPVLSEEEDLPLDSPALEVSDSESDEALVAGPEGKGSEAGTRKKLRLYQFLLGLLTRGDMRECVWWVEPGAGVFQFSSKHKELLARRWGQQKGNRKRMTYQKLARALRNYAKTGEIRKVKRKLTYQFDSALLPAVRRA
# Method in brief: as §1
# [9] = target: T6, ELK3 (Homo sapiens, UniProt P41970 1-407); conditions: protein: recombinant; tags: N-terminal GST; dsDNA, one strand shown
# T6 sequence: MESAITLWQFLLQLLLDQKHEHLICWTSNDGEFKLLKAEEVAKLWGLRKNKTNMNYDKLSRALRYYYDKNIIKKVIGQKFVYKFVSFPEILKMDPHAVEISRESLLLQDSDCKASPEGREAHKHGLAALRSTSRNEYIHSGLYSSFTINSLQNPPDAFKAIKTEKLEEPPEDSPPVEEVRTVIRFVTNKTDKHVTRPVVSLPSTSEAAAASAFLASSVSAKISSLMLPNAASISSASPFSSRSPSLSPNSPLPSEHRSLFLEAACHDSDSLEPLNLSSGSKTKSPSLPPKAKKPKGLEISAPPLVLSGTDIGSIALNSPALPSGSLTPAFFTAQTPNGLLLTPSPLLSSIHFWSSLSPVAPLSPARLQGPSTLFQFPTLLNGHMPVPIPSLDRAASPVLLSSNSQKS
# Method in brief: as §1
# [10] = target: T7, FEV (Homo sapiens, UniProt Q99581 1-238); conditions: protein: recombinant; tags: N-terminal GST; dsDNA, one strand shown
# T7 sequence: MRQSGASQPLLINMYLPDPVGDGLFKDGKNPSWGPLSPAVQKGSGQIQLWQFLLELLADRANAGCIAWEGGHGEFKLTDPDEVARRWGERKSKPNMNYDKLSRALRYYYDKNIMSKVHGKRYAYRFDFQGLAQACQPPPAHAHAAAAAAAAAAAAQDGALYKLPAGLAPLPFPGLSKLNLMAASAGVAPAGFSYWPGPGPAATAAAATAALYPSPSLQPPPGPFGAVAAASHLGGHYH
# Method in brief: as §1
# [11] = target: ETV5 (Homo sapiens, UniProt P41161 1-510); conditions: protein: recombinant; tags: N-terminal GST; dsDNA, one strand shown
# ETV5, sequence (P41161 whole entry): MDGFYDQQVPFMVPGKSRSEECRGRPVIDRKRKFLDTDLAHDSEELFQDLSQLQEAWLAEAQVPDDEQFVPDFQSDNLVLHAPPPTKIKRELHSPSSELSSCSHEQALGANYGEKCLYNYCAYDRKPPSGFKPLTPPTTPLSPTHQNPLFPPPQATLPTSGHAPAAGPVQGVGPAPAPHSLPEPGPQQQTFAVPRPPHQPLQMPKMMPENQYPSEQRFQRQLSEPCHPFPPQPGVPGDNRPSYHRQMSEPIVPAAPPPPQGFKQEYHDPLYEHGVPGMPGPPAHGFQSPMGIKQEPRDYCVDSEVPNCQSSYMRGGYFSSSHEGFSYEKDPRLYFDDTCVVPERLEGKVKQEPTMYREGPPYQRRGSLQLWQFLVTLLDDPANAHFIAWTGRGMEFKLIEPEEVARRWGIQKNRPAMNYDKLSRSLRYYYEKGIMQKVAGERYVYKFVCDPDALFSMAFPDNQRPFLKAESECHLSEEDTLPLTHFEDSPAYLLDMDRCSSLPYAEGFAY
# Method in brief: as §1
# [12] = target: HSF1 (Homo sapiens, UniProt Q00613 1-529); conditions: protein: recombinant; tags: N-terminal GST; chain copies: 3; dsDNA, one strand shown
# HSF1, sequence (Q00613 whole entry): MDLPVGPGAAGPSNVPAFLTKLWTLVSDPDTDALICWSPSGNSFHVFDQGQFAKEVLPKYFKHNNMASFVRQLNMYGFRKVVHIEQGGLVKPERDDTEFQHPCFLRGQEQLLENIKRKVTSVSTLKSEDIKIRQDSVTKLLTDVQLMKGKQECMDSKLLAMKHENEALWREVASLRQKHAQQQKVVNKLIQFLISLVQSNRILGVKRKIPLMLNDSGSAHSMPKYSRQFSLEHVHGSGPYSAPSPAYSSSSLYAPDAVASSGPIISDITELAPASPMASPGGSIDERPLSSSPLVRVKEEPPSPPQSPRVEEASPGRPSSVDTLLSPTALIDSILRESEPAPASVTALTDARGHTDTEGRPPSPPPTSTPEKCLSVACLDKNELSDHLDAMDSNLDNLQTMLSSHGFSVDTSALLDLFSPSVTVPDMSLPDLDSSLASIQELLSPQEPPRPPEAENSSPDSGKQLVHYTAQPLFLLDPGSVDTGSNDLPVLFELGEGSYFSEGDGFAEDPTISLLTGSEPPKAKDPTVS
# Method in brief: as §1
# [13] = target: T8, SPIC (Homo sapiens, UniProt Q8N5J4 1-248); conditions: protein: recombinant; tags: N-terminal GST; dsDNA, one strand shown
# T8 sequence: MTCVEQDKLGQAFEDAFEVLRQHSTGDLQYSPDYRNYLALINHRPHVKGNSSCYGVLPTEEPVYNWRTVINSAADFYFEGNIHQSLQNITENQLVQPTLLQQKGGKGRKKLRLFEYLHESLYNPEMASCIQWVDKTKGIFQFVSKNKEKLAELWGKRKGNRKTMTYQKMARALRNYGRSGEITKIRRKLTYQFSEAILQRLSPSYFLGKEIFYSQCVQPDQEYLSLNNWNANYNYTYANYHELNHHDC
# Method in brief: as §1
# [14] = target: ELF4 (Homo sapiens, UniProt Q99607 1-663); conditions: protein: recombinant; tags: N-terminal GST; dsDNA, one strand shown
# ELF4, sequence (Q99607 whole entry): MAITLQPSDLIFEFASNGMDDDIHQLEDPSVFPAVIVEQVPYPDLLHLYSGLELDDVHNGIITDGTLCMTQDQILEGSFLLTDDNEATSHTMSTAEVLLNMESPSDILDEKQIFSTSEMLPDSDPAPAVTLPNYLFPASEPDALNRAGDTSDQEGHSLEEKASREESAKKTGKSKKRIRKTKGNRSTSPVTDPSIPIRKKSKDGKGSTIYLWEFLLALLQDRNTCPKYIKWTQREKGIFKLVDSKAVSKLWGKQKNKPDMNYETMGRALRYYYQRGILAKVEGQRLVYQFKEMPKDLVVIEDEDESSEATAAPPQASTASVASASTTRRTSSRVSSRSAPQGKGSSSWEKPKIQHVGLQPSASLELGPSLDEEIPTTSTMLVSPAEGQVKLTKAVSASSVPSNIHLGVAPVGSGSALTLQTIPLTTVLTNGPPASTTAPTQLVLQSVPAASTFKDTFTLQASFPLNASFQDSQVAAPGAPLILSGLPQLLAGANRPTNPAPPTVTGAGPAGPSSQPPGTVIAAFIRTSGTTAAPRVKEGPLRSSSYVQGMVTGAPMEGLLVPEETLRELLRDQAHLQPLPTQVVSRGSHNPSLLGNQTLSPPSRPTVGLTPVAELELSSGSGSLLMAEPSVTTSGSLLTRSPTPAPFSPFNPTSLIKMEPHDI
# Method in brief: as §1
# [15] = target: T9, ELK4 (Homo sapiens, UniProt P28324-2 1-405); conditions: protein: recombinant; tags: N-terminal GST; dsDNA, one strand shown
# T9 sequence: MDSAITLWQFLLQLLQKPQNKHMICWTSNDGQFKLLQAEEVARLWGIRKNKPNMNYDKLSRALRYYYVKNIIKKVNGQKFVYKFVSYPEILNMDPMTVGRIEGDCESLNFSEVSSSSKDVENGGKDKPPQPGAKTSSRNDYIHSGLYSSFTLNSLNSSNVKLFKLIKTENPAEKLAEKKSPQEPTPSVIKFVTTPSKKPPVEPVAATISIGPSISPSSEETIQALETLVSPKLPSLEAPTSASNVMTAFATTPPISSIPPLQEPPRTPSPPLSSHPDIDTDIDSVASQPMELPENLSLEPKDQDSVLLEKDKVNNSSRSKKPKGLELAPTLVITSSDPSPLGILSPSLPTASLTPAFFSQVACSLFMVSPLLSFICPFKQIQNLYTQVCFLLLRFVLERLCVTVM
# Method in brief: as §1
# [16] = target: T10, ETV2 (Homo sapiens, UniProt O00321 1-342); conditions: protein: recombinant; tags: N-terminal GST; dsDNA, one strand shown
# T10 sequence: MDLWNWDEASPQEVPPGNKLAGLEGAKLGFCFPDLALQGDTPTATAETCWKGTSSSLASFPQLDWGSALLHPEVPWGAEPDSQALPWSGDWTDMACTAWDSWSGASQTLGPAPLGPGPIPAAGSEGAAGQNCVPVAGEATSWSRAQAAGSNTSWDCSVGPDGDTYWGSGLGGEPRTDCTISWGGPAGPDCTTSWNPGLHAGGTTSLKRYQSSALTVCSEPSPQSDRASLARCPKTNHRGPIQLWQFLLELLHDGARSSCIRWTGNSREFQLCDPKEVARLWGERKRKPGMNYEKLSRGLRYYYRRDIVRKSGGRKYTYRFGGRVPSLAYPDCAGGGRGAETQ
# Method in brief: as §1
# [17] = target: T11, ELF3 (Homo sapiens, UniProt P78545 1-371); conditions: protein: recombinant; tags: N-terminal GST; dsDNA, one strand shown
# T11 sequence: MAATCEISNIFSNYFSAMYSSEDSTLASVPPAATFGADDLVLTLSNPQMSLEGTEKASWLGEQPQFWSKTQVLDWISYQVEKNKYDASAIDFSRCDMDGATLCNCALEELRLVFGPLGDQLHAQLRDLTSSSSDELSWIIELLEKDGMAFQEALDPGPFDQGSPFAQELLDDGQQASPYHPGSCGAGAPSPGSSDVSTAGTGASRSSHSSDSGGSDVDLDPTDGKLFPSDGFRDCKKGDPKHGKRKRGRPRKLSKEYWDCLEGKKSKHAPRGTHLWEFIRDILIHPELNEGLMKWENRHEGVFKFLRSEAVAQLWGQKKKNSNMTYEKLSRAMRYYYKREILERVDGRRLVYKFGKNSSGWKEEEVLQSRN
# Method in brief: as §1
# [18] = target: CRX (Homo sapiens, UniProt O43186 1-299); conditions: protein: recombinant; tags: N-terminal GST; dsDNA, one strand shown
# CRX, sequence (O43186 whole entry): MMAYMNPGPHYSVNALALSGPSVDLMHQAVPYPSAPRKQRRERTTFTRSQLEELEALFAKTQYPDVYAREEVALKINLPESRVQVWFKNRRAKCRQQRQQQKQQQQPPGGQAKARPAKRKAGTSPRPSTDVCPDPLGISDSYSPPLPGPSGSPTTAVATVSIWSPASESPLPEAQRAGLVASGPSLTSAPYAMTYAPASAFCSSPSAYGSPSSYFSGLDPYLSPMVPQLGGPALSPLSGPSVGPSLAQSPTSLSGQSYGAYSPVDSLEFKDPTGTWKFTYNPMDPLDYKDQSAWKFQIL
# Method in brief: as §1
# [19] = target: ETV1 (Homo sapiens, UniProt P50549 1-477); conditions: protein: recombinant; tags: N-terminal GST; dsDNA, one strand shown
# ETV1, sequence (P50549 whole entry): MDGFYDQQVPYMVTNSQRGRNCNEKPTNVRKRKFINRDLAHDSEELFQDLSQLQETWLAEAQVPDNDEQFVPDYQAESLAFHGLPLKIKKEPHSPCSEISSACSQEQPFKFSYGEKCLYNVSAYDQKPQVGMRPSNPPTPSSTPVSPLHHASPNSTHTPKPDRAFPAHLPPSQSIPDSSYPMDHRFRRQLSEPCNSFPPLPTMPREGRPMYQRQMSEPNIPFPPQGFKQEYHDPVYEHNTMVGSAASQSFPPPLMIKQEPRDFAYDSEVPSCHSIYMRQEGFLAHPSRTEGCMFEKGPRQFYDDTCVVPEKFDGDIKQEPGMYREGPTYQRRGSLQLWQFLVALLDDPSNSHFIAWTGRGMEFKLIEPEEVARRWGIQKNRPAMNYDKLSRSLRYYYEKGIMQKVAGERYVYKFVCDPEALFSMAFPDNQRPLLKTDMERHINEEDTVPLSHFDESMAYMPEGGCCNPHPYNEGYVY
# Method in brief: as §1
sequence,measurement,setting,value
AAGTCT,binding signal,[1],"1.28 fold enrichment (6-mer frequency, TF over GST control)"
same,binding signal,[2],"1.18 fold enrichment (6-mer frequency, TF over GST control)"
same,binding signal,[3],"1.07 fold enrichment (6-mer frequency, TF over GST control)"
same,binding signal,[4],"1.12 fold enrichment (6-mer frequency, TF over GST control)"
same,binding signal,[5],"1.14 fold enrichment (6-mer frequency, TF over GST control)"
same,binding signal,[6],"1.13 fold enrichment (6-mer frequency, TF over GST control)"
same,binding signal,[7],"1.27 fold enrichment (6-mer frequency, TF over GST control)"
same,binding signal,[8],"1.29 fold enrichment (6-mer frequency, TF over GST control)"
same,binding signal,[9],"1.18 fold enrichment (6-mer frequency, TF over GST control)"
same,binding signal,[10],"1.07 fold enrichment (6-mer frequency, TF over GST control)"
same,binding signal,[11],"1.12 fold enrichment (6-mer frequency, TF over GST control)"
same,binding signal,[12],"1.25 fold enrichment (6-mer frequency, TF over GST control)"
same,binding signal,[13],"1.04 fold enrichment (6-mer frequency, TF over GST control)"
same,binding signal,[14],"1.06 fold enrichment (6-mer frequency, TF over GST control)"
same,binding signal,[15],"1.13 fold enrichment (6-mer frequency, TF over GST control)"
same,binding signal,[16],"1.06 fold enrichment (6-mer frequency, TF over GST control)"
same,binding signal,[17],"1.13 fold enrichment (6-mer frequency, TF over GST control)"
same,binding signal,[18],"1.28 fold enrichment (6-mer frequency, TF over GST control)"
same,binding signal,[19],"1.09 fold enrichment (6-mer frequency, TF over GST control)"
